{"source": "PubChem BioAssay (NCI)", "note": "The panel holds about 83,000 compounds, 20% with a hit somewhere; the sample as a whole holds those more often.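 Testing used 96-well plates and a 48-hour single-concentration exposure. Example: -40 means 40% of the starting cells died.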 Values without a mark were called inactive. The source made the active and inactive calls. Rule for the calls: active = growth percent below 10; inactive = the rest.", "data": [{"tested_on": "HL-60(TB) leukemia", "assay": "NCI-60 one-dose screen, 48 h (100 = growth as untreated, 0 = no growth, -100 = all killed)", "settings": "10 µM unless noted", "values": [{"smiles": "Cc1ccccc1CNc1c2ccccc2nc2ccccc12", "growth": "15.3%"}, {"smiles": "CNC(=O)c1cc(Oc2ccc(NC(=O)Nc3cc(C(C)(C)C)nn3-c3ccc4ncccc4c3)c(F)c2)ccn1", "growth": "-43.2% (active)"}, {"smiles": "O=C(COC(=O)[C@H](C[Se][Se]C[C@H](NC(=O)c1ccc(Br)cc1F)C(=O)OCC(=O)c1ccc(F)cc1)NC(=O)c1ccc(Br)cc1F)c1ccc(F)cc1", "growth": "-45.3% (active)"}, {"smiles": "O=C(O)CCCCNC(=O)c1ccccc1", "growth": "101%"}, {"smiles": "OCCOCC(F)(F)F", "growth": "-0.411% (active)"}, {"smiles": "NC(=O)/C=C/C(=O)c1c(Cl)cccc1Cl", "growth": "-21.6% (active)"}, {"smiles": "CN(C)CC/C=C1\\c2ccccc2Sc2ccc(Cl)cc21", "growth": "94.2%"}, {"smiles": "O=C(Nc1ccc(C23CC4CC(CC(c5ccccc5)(C4)C2)C3)cc1)c1cccs1", "growth": "51%"}, {"smiles": "C=CCn1c(SCC(=O)Nc2ccc(C(=O)/C=C/c3ccc(Cl)cc3)cc2)nnc1-c1cc(OC)c(OC)c(OC)c1", "growth": "97.7%"}, {"smiles": "O=C(Nc1cccc2c1C(=O)c1cccc(NC(=O)c3ccc(C(=O)Nc4cccc5c4C(=O)c4cccc(NC(=O)c6ccccc6)c4C5=O)cc3)c1C2=O)c1ccccc1", "growth": "83.4%"}, {"smiles": "CC(=O)OC(C(=O)O)c1ccccc1", "note": "(centres undefined)", "growth": "3.72% (active)"}, {"smiles": "COc1ccc(C2C=C(c3ccc(Cl)cc3)N=C3SC=CN32)c(Br)c1", "note": "(centres undefined)", "growth": "92.9%"}, {"smiles": "FC(F)(F)c1ccc(-c2cnc(Cl)nc2N2CCC3(CC2)OCCO3)cc1", "growth": "83.6%"}, {"smiles": "O=c1oc2ccccc2cc1-c1csc(N=Nc2c(O)[nH]c3ccc(Br)cc23)n1", "growth": "106%"}]}]}
